ClpP mod = qHTS Assay for Activators of ClpP; ATP-dependent Clp protease proteolytic subunit (Bacillus subtilis (strain 168)), P80244; AID 651965, 2013; purified B. subtilis ClpP, FRET peptide cleavage, 20 min; Potency, µM (highest dose often 57.5 µM); 1.9% of 340,000 active; active means well fitted falling curve with a large enough effect; inconclusive means small, poorly fitted or top-dose-only effect; inactive means no such curve, though single readings can be large or run the other way; further: the source files actives as falling curves though it sought activators and does not explain the sign; nearly all actives have a fitted effect of over 65% in size
Target sequence (P80244 whole entry, looked up): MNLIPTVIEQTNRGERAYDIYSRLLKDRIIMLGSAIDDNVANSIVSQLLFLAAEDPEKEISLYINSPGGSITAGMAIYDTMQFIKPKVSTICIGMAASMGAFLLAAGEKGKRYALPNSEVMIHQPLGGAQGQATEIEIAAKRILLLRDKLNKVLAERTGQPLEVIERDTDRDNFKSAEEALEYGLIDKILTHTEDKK
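ClpP 10 microg/mL final, pH 8 Tris/KCl buffer with BSA, glycerol, Tween-20; compound pinned in; FRET-FV substrate; RT 20 min; Ex320/Em430; ΔFRET vs ADEP 5.8 microM, DMSO, no enzyme.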
gsp antag = antagonizes gsp, the McCune-Albright syndrome mutation. 0.4% of 340,000 active. gsp-mutant cells, cAMP HTRF, 30 min. AID 624288. Potency, µM (top dose mostly 76.9 µM), usual class: inhibitors; calls by dose curve; cell line not stated here;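 further: intracellular cAMP measured with PDE inhibitor Ro 20-1724 present during compound exposure; nearly all actives have a fitted effect of over 65% in size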
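G418-selected cells were plated in DMEM/10% FBS for 16-24 h at 37C, then treated with compounds plus the PDE inhibitor […] (300 uM solution added) for 30 min at 37C. Intracellular cAMP was measured by HTRF after 30 min lysis at room temperature.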
gsp agonist = activates gsp, the McCune-Albright syndrome mutation; gsp mutant cells, cAMP HTRF, 30 min; AID 624287; Potency, µM (series often up to 76.9 µM), most hits filed as activators; 0.13% of 340,000 active; active means well fitted activation curve with a large enough effect; inconclusive means small, poorly fitted or top-dose-only effect, or another doubt; inactive means no such curve, though single readings can be large or run the other way; cell line not stated here;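 further: phosphodiesterase inhibitor Ro 20-1724 added with compounds to block cAMP breakdown; nearly all actives have a fitted effect of over 60% in size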
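Cells stably selected in G418 were plated at 2000/well, grown 16-24 hr, then given compounds in DMSO with the PDE inhibitor […] (300 uM solution added) for 30 min at 37C; cAMP was read by HTRF.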
RXFP1 ag = activates the human relaxin receptor RXFP1; HEK293T-RXFP1 cAMP TR-FRET, 30 min; response scale: percent of porcine relaxin response, buffer zero; Potency, µM (series often up to 57.5 µM), actives largely listed as activators; 0.3% of 370,000 active; AID 2676; active means well fitted activation curve with a large enough effect; inconclusive means small, poorly fitted or top-dose-only effect; further: nearly all actives have a fitted effect of over 60% in size
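Agonist response is measured as cAMP accumulation in an RXFP1-transfected HEK293T line under PDE4 inhibition. Values are scaled between buffer-only and 29 nM porcine relaxin, and EC50s come from standard Hill equation fits.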
pAkt inh = blocks phosphorylation of Akt; AID 651550; activity change, % for hits at 50 µM; Neuro2A IGF-stimulated pAkt S473 HTRF, 20 min; stronger effect = lower value; 0.32% of 360,000 active; in the data active means activity change below about -80%; inconclusive means mostly about -51% to -80%
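Neuro2A cells (4,500/well, DMEM with 0.5% FBS) were treated with compound at a single 50 µM final concentration, stimulated with 6 nM IGF for 20 min at 37 °C, and lysed. Phospho-Akt Ser473 was read by HTRF as 665/615 ratio ×10^4.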
RXFP1 antag = antagonists of human relaxin receptor RXFP1 | Q9HBX9 | HEK293-RXFP1, relaxin-stimulated cAMP HTRF, 30 min; stronger effect = lower value | activity change, negative = inhibition, % at 57.5 µM | 0.59% of 350,000 active;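 active means activity change of -60% or lower, but not beyond a set lower limit; inconclusive means change between -60% and -40%, or beyond the set limit; inactive means change above -40%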
Of the large screens only hits and unclear results are named; the others gave an inactive call. Shown are actives, neighbours in structure and some others; about 2.7% of the full set was active somewhere.

COc1ccc(C2NC(=O)NC3=C2CCc2ccccc23)cc1 (stereo not given)	ClpP mod 16µM
CCO/C=N/c1c(C#N)c2c(c(=S)n1C)COC(C)(C)C2	ClpP mod 3.55µM (no result: pAkt inh)
CCOC(=O)CSc1nnc2n(-c3ccccc3)c(=O)c3c4c(sc3n12)COC(C(C)C)C4 (stereo not given)	none (no result: gsp antag, gsp agonist, pAkt inh)
O=c1ccc(/C=C/c2ccccc2)nn1Cc1ccccc1	ClpP mod 28µM, gsp agonist inconclusive
CCOC(=O)C1=C(O)/C(=C/c2cccc(OC)c2O)N=C1C	RXFP1 antag -63 (no result: ClpP mod)
O=C(CCCn1c(=O)[nH]c2ccc(Br)cc2c1=O)N1CCN(c2cccc(Cl)c2)CC1	none (no result: gsp antag, gsp agonist, pAkt inh, RXFP1 antag)
COc1ccc(N=Nc2nc3ccc(Br)cc3n2C)cc1	pAkt inh -106%
COc1ccc(C(=O)N(C)Cc2ccccn2)cc1OC1CCN(C(C)C)CC1	ClpP mod 28µM
COc1ccc([N+](=O)[O-])cc1NC(=O)CSc1nc(C)c(C)c(C)n1	none
Cc1ccc(-n2ncc3c(N(CCO)Cc4ccccc4)ncnc32)cc1	ClpP mod inconclusive (no result: gsp antag, gsp agonist, pAkt inh)
Cc1ccc(Cl)cc1-n1ncc2c(NCc3ccc(F)cc3)ncnc21	RXFP1 antag -65 (no result: gsp antag, gsp agonist, pAkt inh)
Cc1ccc(C(=O)OCC(=O)N(CCc2ccccc2)Cc2ccccc2)cc1S(=O)(=O)N1CCOCC1	none
COc1cc(/C=C/C(=O)OCC(=O)NC(=O)NC(C)C)cc(S(=O)(=O)N2CCc3ccccc32)c1OC	ClpP mod 20µM
O=C(Nc1ccccc1N1CCN(C(=O)c2ccccc2)CC1)c1ccc(Cl)cc1	gsp antag inconclusive (no result: ClpP mod)
O=C(O)[C@H](O)[C@@H](O)[C@H](O[C@@H]1O[C@H](CO)[C@H](O)[C@H](O)[C@H]1O)[C@H](O)CO	none (no result: ClpP mod, gsp antag, gsp agonist, RXFP1 ag, pAkt inh)
N#Cc1cc(-c2ccccc2)c[nH]c1=O	ClpP mod 7.9µM
CC(OC(=O)c1ccccc1NCCO)C(=O)NCC(=O)Nc1ccc(F)c(F)c1F (stereo not given)	ClpP mod 15.8µM
COc1ccc(N=C2C(=S)N(c3ccc(OC)cc3)C(=NS(=O)(=O)c3ccccc3)N2c2ccccc2)cc1	ClpP mod 28.2µM (no result: RXFP1 ag)
Cc1cccc(OCC(=O)Nc2c(C(=O)N3CCN(c4ccccc4)CC3)oc3ccccc23)c1	none (no result: gsp antag, gsp agonist, pAkt inh)
O=c1cc(C(F)(F)F)oc2c1ccc1ccccc12	ClpP mod inconclusive
N#Cc1c(C(F)(F)F)cc(-c2ccc(Cl)cc2)[nH]c1=O	gsp antag 35µM
COc1cc(OC)c(/C=C/c2ccc3ccccc3n2)c(OC)c1	none (no result: gsp antag, gsp agonist, RXFP1 ag, pAkt inh, RXFP1 antag)
CCOc1ccc2oc(C(=O)NCc3nc4ccccc4[nH]3)c(C)c2c1	ClpP mod 35.5µM
CSc1nc(-c2ccccc2)c(-c2ccccc2)[nH]1	ClpP mod 16µM
CC1(C)CC(=O)C(C(c2ccc(F)cc2)C2C(=O)CC(C)(C)CC2=O)C(=O)C1	none
O=C(O)CCc1ccc(-c2ccc(F)cc2)n1CC1CCCO1 (stereo not given)	ClpP mod 22µM
CC(=O)c1cc2cccc(OC3(C)CCN(Cc4ccc5ccccc5c4)C3)c2o1 (stereo not given)	none (no result: gsp antag, gsp agonist, RXFP1 ag, RXFP1 antag)
CC(C)C(=O)N(c1cc2sc(=O)oc2c2ccccc12)S(=O)(=O)c1cccs1	RXFP1 antag -67.6
CCOC(=O)c1[nH]c2ccccc2c1NC(=O)CCN1CC(C)OC(C)C1 (stereo not given)	none
O=P1(Nn2cnnc2)C=C(c2ccccc2)OC(c2ccccc2)=C1	none
O=C(O)c1ccc(CN(c2ccccn2)S(=O)(=O)c2ccccc2)cc1	ClpP mod 28µM
COc1ccc(-c2oc3ncn4nc(COc5ccccc5)nc4c3c2-c2ccc(OC)cc2)cc1	none
CCOC(=O)Cn1nc(/C=C/c2ccccc2)ccc1=O	ClpP mod inconclusive
CCOC(=O)c1ccccc1N/C=C1\CCCC1=O	none
COc1cccc2sc(N(CCN(C)C)C(=O)c3ccc4c(c3)CCCC4)nc12	RXFP1 antag -69
CCOC(=O)c1sc2nc(C)c3c(c2c1N)CC(C)(C)OC3	ClpP mod 28.2µM, gsp agonist inconclusive
CCOc1ccc(-c2nnc(-c3ccco3)o2)cc1OCC	ClpP mod 22µM
